Laboratory results as given in PubChem BioAssay (NCI).
Compounds without any hit were thinned out: in the full panel of roughly 79,000, 15% have a hit. Calls of active or inactive are those of the source. No stated cut-off is given here; in the data, active means growth inhibition above about 70%; inactive means the rest.

Experiments:
[1] = NCI Yeast Anticancer Drug Screen. Data for the mlh1 strain (AID 171);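 further: 0% = growth of vehicle-treated control cultures of the same strain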; conditions: S. cerevisiae mlh1 strain growth inhibition, hits give high values
Method in brief: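 Growth of the mutant yeast strain after compound exposure, expressed as inhibition relative to vehicle-only controls.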

[2] = NCI Yeast Anticancer Drug Screen. Data for the sgs1 strain (AID 173);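 further: 0% = growth of vehicle-only control cultures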; conditions: S. cerevisiae sgs1 mutant, hits give high values
Method in brief: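 Growth of a yeast strain bearing a defined genetic alteration is measured after compound treatment. Inhibition is expressed relative to vehicle-only controls.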

[3] = NCI Yeast Anticancer Drug Screen. Data for the mlh1 rad18 strain (AID 175); conditions: S. cerevisiae mlh1 rad18 strain growth inhibition, hits give high values
Method in brief: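 Read-out is yeast growth inhibition, calculated against vehicle-only controls. The compound was applied to a strain engineered with DNA damage repair alterations.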

[4] = NCI Yeast Anticancer Drug Screen. Data for the rad18 strain (AID 177); conditions: S. cerevisiae rad18 mutant growth inhibition, hits give high values
Method in brief: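 Growth of the mutant yeast strain after compound exposure, normalised to vehicle-only cultures.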

[5] = NCI Yeast Anticancer Drug Screen. Data for the rad52 strain (AID 147);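 further: 0% = growth of vehicle-treated control cultures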; conditions: S. cerevisiae rad52 mutant growth inhibition, hits give high values
Method in brief: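 Compounds are applied to a genetically defined yeast strain lacking normal DNA damage repair, and inhibition of growth is expressed relative to cultures given vehicle only.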

[6] = NCI Yeast Anticancer Drug Screen. Data for the wt1 strain (AID 149);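 further: 0% = growth of vehicle-treated wt1 cultures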; conditions: S. cerevisiae wt1 strain (SPY 50644) growth inhibition, hits give high values
Method in brief: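 The wt1 strain was treated with compounds, and growth was compared with vehicle-treated cultures to give inhibition.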

[7] = NCI Yeast Anticancer Drug Screen. Data for the rad50EPP+ strain (AID 151);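 further: 0% = growth of vehicle-treated control cultures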; conditions: S. cerevisiae rad50 mutant strain, hits give high values
Method in brief: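 Compounds were applied to the rad50EPP+ yeast strain, which bears a defined DNA repair alteration, and growth inhibition was determined relative to vehicle-treated cultures.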

[8] = NCI Yeast Anticancer Drug Screen. Data for the rad50 strain (AID 155);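 further: 0% = growth of vehicle-only cultures of the same strain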; conditions: S. cerevisiae rad50 strain growth inhibition, hits give high values
Method in brief: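 Cells are treated with compound, grown, and their growth is then scored against vehicle-only cultures of the same repair-deficient yeast strain.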

[9] = NCI Yeast Anticancer Drug Screen. Data for the mec2-1 strain (AID 157); conditions: S. cerevisiae mec2-1 strain, hits give high values
Method in brief: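 Strain: mec2-1 (DNA repair/cell cycle alteration). Compound exposure, then growth measured; inhibition expressed relative to vehicle.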

[10] = NCI Yeast Anticancer Drug Screen. Data for the rad14 strain (AID 159);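 further: 0% = growth of vehicle-treated control cultures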; conditions: S. cerevisiae rad14 strain growth inhibition, hits give high values
Method in brief: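 Readout: yeast growth inhibition, referenced to vehicle-only cultures. Strain bears a defined alteration in DNA damage repair.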

[11] = NCI Yeast Anticancer Drug Screen. Data for the sgs1 mgt1 strain (AID 161);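 further: 0% = growth of cultures given vehicle only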; conditions: S. cerevisiae sgs1 mgt1 strain, hits give high values
Method in brief: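 Inhibition of yeast growth, normalised to vehicle-treated controls, is reported for a strain bearing genetic alterations in DNA damage repair.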

[12] = NCI Yeast Anticancer Drug Screen. Data for the CLN2oe strain (AID 163);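 further: 0% = growth of vehicle-only control cultures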; conditions: S. cerevisiae CLN2oe strain, hits give high values
Method in brief: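 Growth of a genetically modified yeast strain is measured after compound exposure and compared with cultures given vehicle alone.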

[13] = NCI Yeast Anticancer Drug Screen. Data for the cln2 rad14 strain (AID 165);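 further: 0% = growth equal to vehicle treated cultures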; conditions: S. cerevisiae cln2 rad14 strain, hits give high values
Method in brief: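 Compounds are applied to the cln2 rad14 yeast strain, and growth is then compared with that of vehicle-treated cultures to give inhibition.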

[14] = NCI Yeast Anticancer Drug Screen. Data for the bub3 strain (AID 167); conditions: S. cerevisiae bub3 mutant strain, hits give high values
Method in brief: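 Part of a panel of yeast mutants defective in DNA damage repair or cell cycle regulation. Each strain is grown with compound, and inhibition is calculated relative to solvent-treated cultures.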

[15] = NCI Yeast Anticancer Drug Screen. Data for the wt2 strain (AID 169);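 further: 0% = growth of vehicle-treated yeast cultures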; conditions: S. cerevisiae wt2 strain growth inhibition, hits give high values
Method in brief: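 This strain belongs to a panel of yeast strains with defined genetic alterations in DNA damage repair or cell cycle control. Compounds are applied, and growth inhibition is measured against vehicle-treated cultures.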

[16] = at 5.0 µM (retest, dose inferred, filed as 0.5)
[17] = at 50.0 µM (retest, dose inferred, filed as 5.0)

Measured: growth inhibition

Nc1ncncc1C(C1=C(O)COC1=O)C1=C(O)COC1=O
inactive: [1]; at 1.2 µM 4% | [1]; at 3.7 µM 1% | [1]; at 11.0 µM 3% | [1]; at 33.0 µM 3% | [1]; at 100.0 µM 0% | [2]; at 1.2 µM 3% | [2]; at 3.7 µM 3% | [2]; at 11.0 µM 3% | [2]; at 33.0 µM 2% | [2]; at 100.0 µM -1% | [3]; [16] 2% | [3]; [17] 57% | [3]; at 50.0 µM 4.8% | [4]; at 1.2 µM 1% | [4]; at 3.7 µM 0% | [4]; at 11.0 µM -1% | [4]; at 33.0 µM -3% | [4]; at 100.0 µM -4%

O=[N+]([O-])c1cccc([N+](=O)[O-])c1S(=O)(=O)c1ccccc1
active: [5]; at 1.2 µM 87% | [5]; at 3.7 µM 93% | [5]; at 11.0 µM 97% | [5]; at 33.0 µM 98% | [5]; at 100.0 µM 97% | [6]; at 33.0 µM 89% | [6]; at 100.0 µM 93% | [7]; at 1.2 µM 76% | [7]; at 3.7 µM 88% | [7]; at 11.0 µM 93% | [7]; at 33.0 µM 94% | [7]; at 100.0 µM 92% | [8]; at 1.2 µM 83% | [8]; at 3.7 µM 91% | [8]; [16] 82% | [8]; at 11.0 µM 95% | [8]; at 33.0 µM 97% | [8]; [17] 87% | [8]; at 50.0 µM 82.8% | [8]; at 100.0 µM 96% | [9]; at 11.0 µM 87% | [9]; at 33.0 µM 96% | [9]; [17] 91% | [9]; at 50.0 µM 83.3% | [9]; at 100.0 µM 95% | [10]; at 33.0 µM 92% | [10]; at 100.0 µM 92% | [12]; at 33.0 µM 84% | [12]; at 100.0 µM 85% | [13]; [17] 76% | [14]; at 33.0 µM 92% | [14]; [17] 88% | [14]; at 50.0 µM 77.6% | [14]; at 100.0 µM 81% | [15]; at 33.0 µM 90% | [15]; at 100.0 µM 94% | [1]; at 11.0 µM 76% | [1]; at 33.0 µM 97% | [1]; at 100.0 µM 95% | [2]; at 11.0 µM 75% | [2]; at 33.0 µM 95% | [2]; at 100.0 µM 94% | [3]; [17] 76% | [3]; at 50.0 µM 87.9% | [4]; at 11.0 µM 82% | [4]; at 33.0 µM 95% | [4]; at 100.0 µM 95%
inactive: [6]; at 1.2 µM 20% | [6]; at 3.7 µM 33% | [6]; at 11.0 µM 67% | [9]; at 1.2 µM 19% | [9]; at 3.7 µM 37% | [9]; [16] 14% | [10]; at 1.2 µM -13% | [10]; at 3.7 µM 0% | [10]; at 11.0 µM 59% | [11]; [16] 2% | [11]; [17] 33% | [11]; at 50.0 µM 65.1% | [12]; at 1.2 µM 7% | [12]; at 3.7 µM 4% | [12]; at 11.0 µM 52% | [13]; [16] -8% | [13]; at 50.0 µM 34.8% | [14]; at 1.2 µM 0% | [14]; at 3.7 µM 8% | [14]; [16] 5% | [14]; at 11.0 µM 56% | [15]; at 1.2 µM 1% | [15]; at 3.7 µM 22% | [15]; at 11.0 µM 60% | [1]; at 1.2 µM -1% | [1]; at 3.7 µM 22% | [2]; at 1.2 µM 22% | [2]; at 3.7 µM 42% | [3]; [16] 41% | [4]; at 1.2 µM 17% | [4]; at 3.7 µM 30%

S=c1[nH]nc(Nc2ccc(Cl)cc2)s1
active: [5]; at 33.0 µM 70% | [5]; at 100.0 µM 96% | [6]; at 100.0 µM 89% | [8]; at 50.0 µM 92.8% | [9]; [17] 93% | [9]; at 50.0 µM 91.8% | [9]; at 100.0 µM 91% | [10]; at 100.0 µM 96% | [11]; [17] 86% | [11]; at 50.0 µM 89% | [12]; at 100.0 µM 73% | [13]; [17] 83% | [13]; at 50.0 µM 90.5% | [14]; at 50.0 µM 88.8% | [15]; at 33.0 µM 82% | [15]; at 100.0 µM 98% | [2]; at 100.0 µM 91% | [3]; at 50.0 µM 92.6% | [4]; at 100.0 µM 94%
inactive: [5]; at 1.2 µM -6% | [5]; at 3.7 µM -9% | [5]; at 11.0 µM 1% | [6]; at 1.2 µM 1% | [6]; at 3.7 µM 4% | [6]; at 11.0 µM 6% | [6]; at 33.0 µM 36% | [7]; at 1.2 µM -2% | [7]; at 3.7 µM -10% | [7]; at 11.0 µM 13% | [7]; at 33.0 µM 27% | [7]; at 100.0 µM 23% | [8]; at 1.2 µM -7% | [8]; at 3.7 µM -13% | [8]; [16] -150% | [8]; at 11.0 µM -10% | [8]; at 33.0 µM -17% | [8]; [17] 32% | [8]; at 100.0 µM 42% | [9]; at 1.2 µM -1% | [9]; at 3.7 µM -1% | [9]; [16] -49% | [9]; at 11.0 µM -6% | [9]; at 33.0 µM 3% | [10]; at 1.2 µM -3% | [10]; at 3.7 µM 1% | [10]; at 11.0 µM 0% | [10]; at 33.0 µM 46% | [11]; [16] -61% | [12]; at 1.2 µM -7% | [12]; at 3.7 µM -7% | [12]; at 11.0 µM -13% | [12]; at 33.0 µM -11% | [13]; [16] -55% | [14]; at 1.2 µM -3% | [14]; at 3.7 µM -1% | [14]; [16] -67% | [14]; at 11.0 µM -7% | [14]; at 33.0 µM -10% | [14]; [17] 38% | [14]; at 100.0 µM 9% | [15]; at 1.2 µM 1% | [15]; at 3.7 µM 9% | [15]; at 11.0 µM 8% | [1]; at 1.2 µM -7% | [1]; at 3.7 µM -2% | [1]; at 11.0 µM -4% | [1]; at 33.0 µM 8% | [1]; at 100.0 µM 61% | [2]; at 1.2 µM -14% | [2]; at 3.7 µM -7% | [2]; at 11.0 µM 2% | [2]; at 33.0 µM 37% | [3]; [16] -149% | [3]; [17] 19% | [4]; at 1.2 µM -3% | [4]; at 3.7 µM 2% | [4]; at 11.0 µM -4% | [4]; at 33.0 µM 38%
